Experimental data reported in PubChem BioAssay AID1259417 (TB Discovery Research, Infectious Disease Research Institute, 2018).
Out of some 1,100 compounds screened, about 760 (69%) were called active. No rule for the calls is given here. So high a share suggests a set chosen from earlier hits. The list shows a part of the results.

Assay: M. tuberculosis growth inhibition, HTS (AID 1259417);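 also: bacteria grown with compound for 5 days at 37 °C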
Conditions: stronger effect = higher value, concentration not given here
[1] = M. tuberculosis DsRed fluorescence growth inhibition
[2] = M. tuberculosis growth inhibition

| Compound | inhibition [1] | inhibition [2] [%] |
| --- | --- | --- |
| CCCn1c(CNc2ccccc2O)nc2ccccc21 | 99.4% (active) | 100 |
| CCOC(=O)COc1ccc2c(=O)c(-c3ccccc3)coc2c1 | 96% (active) | 97 |
| COC(C)(C)C#CC(=O)c1cccc2ccccc12 | 100% (active) | 98.9 |
| O=C1C=C(c2ccccc2)C(=O)c2ccccc21 | 12% (active) | 58.3 |
| O=C(Nc1ccc2c(c1)OCCO2)c1cccc2nc3ccccc3nc12 | 97.2% (active) | 96.7 |
| CCCCNC(=O)Nc1nnc(-c2ccc(Cl)cc2)o1 | 14.7% (inactive) | 4.64 |
| Cc1ccc(C(=O)NCCC2=CCCCC2)cc1Br | 86.6% (active) | 67.2 |
| CCCC(=O)Nc1nnc(-c2cc(C)ccc2C)o1 | 10.9% (active) | 48.8 |
| O=C(c1ccc(Cl)cc1)C1CCCN(Cc2cnn(-c3ccccc3)c2)C1 (stereo not drawn) | 1.81% (inactive) | -16.6 |
| O=C(Nc1nnc(-c2ccc(Cl)cc2)o1)c1ccccc1Br | 12.4% (active) | 44.2 |
| Cc1cnc(NC(=O)CSc2ccc(Cl)cc2)s1 | -1.45% (inactive) | -17.5 |
| O=C(Nc1nnc(-c2ccc3c(c2)CCCC3)o1)c1ccccc1Cl | -2.21% (inactive) | -7.28 |
| COCCNS(=O)(=O)c1ccc(-c2ccc(C)cc2)cc1 | 98.6% (active) | 98.3 |
| CC1CCc2nc3sc4c(c3c(N)c2C1)CCCC4 (stereo not drawn) | 99.8% (active) | 99.6 |
| CCOC(=O)COc1ccc2c(=O)cc(-c3ccccc3)oc2c1 | 89.6% (active) | 95.3 |
| CCOC(=O)COc1cccc(C=C2Oc3cc(OC)ccc3C2=O)c1 | 31.7% (active) | 54 |
| O=C(NCc1nnc2c3ccccc3c(-c3ccccc3)nn12)c1ccc(Cl)cc1 | 15.3% (inactive) | -15.9 |
| Cc1ccc(-n2cnc3cc(NCc4cccs4)ccc32)cc1 | 18.8% (active) | 35.4 |
| CC(C)Cc1cc(C(=O)Nc2c(F)cc(F)cc2Br)no1 | 22.3% (active) | 57.6 |
| Cc1c(OC(=O)c2ccccc2Cl)ccc2c1CCCC2 | 7.92% (inactive) | 16.4 |
| COc1ccc(Cc2nnc(SCC(=O)Nc3ccc(C(C)C)cc3)o2)cc1 | 6.85% (inactive) | 9.66 |
| O=C(Nc1cccc(Cl)c1)c1cc(Br)ccc1Cl | 76.3% (active) | 46.1 |
| COc1ccccc1C1=Nc2cccc3cccc(c23)N1 | 45.9% (active) | 45.8 |

| Compound | inhibition [1] | inhibition [2] [%] |
| --- | --- | --- |
| O=C(Nc1nnc(-c2cc(Cl)ccc2Cl)o1)c1ccccc1F | 59.5% (active) | 79.5 |
| Cc1cc(C(=O)Oc2ccc(Cc3ccccc3)cc2)ccc1[N+](=O)[O-] | 41.1% (active) | 39.3 |
| COC(=O)COc1cccc(NC(=O)c2cccc(C)c2)c1 | 14.1% (active) | 40.2 |
| CC(C)(C)c1ccc(C(=O)Nc2ccc(S(=O)(=O)Nc3nccs3)cc2)cc1Br | 1.5% (inactive) | -12.7 |
| N#Cc1ccc(C(=O)Nc2nnc(-c3ccc4c(c3)CCCC4)o2)cc1 | 83.6% (active) | 91.1 |
| Cc1cc(C(=O)Oc2ccccc2)ccc1[N+](=O)[O-] | 10.6% (active) | 55.9 |
| O=C(c1ccc(NC(=O)C2(c3ccccc3)CCCC2)cc1)N1CCCCC1 | 99.8% (active) | 99.3 |
| COc1cccc(NC(=O)c2c(NC(=O)c3cccc(C)c3)sc3c2CCC3)c1 | -1.15% (inactive) | -10.7 |
| COc1ccc(-c2c(C)oc3cc(OCC(=O)OC(C)C)ccc3c2=O)cc1OC | 13.8% (active) | 67.7 |
| CCOC(=O)COc1ccc2c(=O)c(-c3ccccc3Cl)c(C)oc2c1C | 41.3% (active) | 87.5 |
| Cc1c(Cl)ccc(OCCCN2CCCC(C)C2)c1C (stereo not drawn) | 99.2% (active) | 92.6 |
| COC(=O)c1ccc(N2C(=O)CC(N(CCc3ccccc3)C(=S)Nc3ccccc3)C2=O)cc1 (stereo not drawn) | 2.64% (inactive) | -9.4 |
| Cc1ccc(C(=O)N2CCN(c3ccc(NC(=O)COc4c(C)cc(C)cc4Br)cc3)CC2)cc1 | -0.254% (inactive) | -20.4 |
| O=C(NC(=S)N1CCCC1)c1ccc(-c2ccccc2)cc1 | 44.2% (active) | 47 |
| Cc1ccc(Cc2ccc(C(=O)Nc3ccc(C)c(C)c3)o2)cc1 | 99.7% (active) | 99.7 |
| Cc1ccc(-c2nnc(NC(=O)c3ccc(Br)s3)o2)c(C)c1 | 83.8% (active) | 75.7 |
| COc1ccc(Nc2cc(C)nc3c2ccc2ccccc23)cc1 | 18.8% (inactive) | 19.5 |
| COc1cccc(C(=O)Nc2nnc(-c3ccc(Cl)cc3)o2)c1 | 35.6% (active) | 70.5 |
| CC1=NN(c2nc(-c3ccc(Cl)cc3)cs2)C(=O)C1C (stereo not drawn) | 4.11% (inactive) | 7.17 |
| COC(=O)c1c(NC(=O)c2c(F)c(F)c(F)c(F)c2F)sc2c1CCCCC2 | 97.4% (active) | 93 |
| Cc1ccc(NC(=O)c2cc3cc(Cl)cc(Cl)c3oc2=O)c(C)c1 | 9.67% (active) | 43.2 |
| Cc1ccc(-c2nnc(NC(=O)CCOc3ccccc3)o2)c(C)c1 | 61.8% (active) | 78.2 |
| CCc1ccc(/C=C/C(=O)C2C(=O)c3ccccc3C2=O)cc1 | 100% (active) | 99.5 |

| Compound | inhibition [1] | inhibition [2] [%] |
| --- | --- | --- |
| CCCCNC(=O)COC(=O)c1cc(Br)ccc1Cl | 11.3% (active) | 63.4 |
| CCOc1cc(CNC(C)C23CC4CC(CC(C4)C2)C3)cc(Cl)c1OCC(=O)NC(C)(C)C (stereo not drawn) | 99.2% (active) | 98.2 |
| O=S(=O)(Nc1cccc2cccnc12)c1ccc(Br)cc1 | 73.1% (active) | 91.6 |
| COc1cc(/C=C/c2ccc3c([N+](=O)[O-])cccc3n2)ccc1OCC(=O)O | 89.6% (active) | 92.7 |
| O=S1(=O)C=C(Sc2nnc(-c3ccncc3)o2)c2ccccc21 | 100% (active) | 101 |
| CCOC(=O)COc1ccc2c(=O)c(-c3ccc(OC)cc3)c(C)oc2c1 | 83.6% (active) | 94 |
| c1ccc(CNc2nc(N3CCN(Cc4ccccc4)CC3)nc3ccccc23)cc1 | -2.6% (inactive) | -0.535 |
| O=C(CC12CC3CC(CC(C3)C1)C2)Nc1ccc(Br)cc1 | 50.7% (active) | 17.6 |
| Cc1cc(Nc2ccc(Cl)cc2)nc(NCc2ccccc2)n1 | 87.7% (active) | 79.9 |
| COc1cc(NC(=O)c2ccc3c(c2)OCCO3)ccc1NC(=O)c1ccccc1Cl | 2.06% (inactive) | 9.67 |
| CC(Nc1nc(N2CCN(C(=O)c3ccc(Cl)cc3)CC2)nc2ccccc12)c1ccccc1 (stereo not drawn) | 0.606% (inactive) | -19.8 |
| COC(=O)c1ccc(NC(=O)CSc2nnc(Cc3ccc(OC)cc3)o2)cc1 | 18.7% (active) | 53.1 |
| CCOC(=O)COc1ccc2cc(-c3nc4ccccc4s3)c(=O)oc2c1 | 88.6% (active) | 86.2 |
| COc1ccc2nc(C)cc(SCC(=O)OC(C)C)c2c1 | 89.3% (active) | 99.6 |
| CCOc1ccc(NC(=O)c2c(NC(=O)CNCCN3CCOCC3)sc3c2CCC3)cc1 | 100% (active) | 101 |
| CCC1=NN(C(=O)c2ccncc2)C(O)(c2ccc(Br)cc2)C1 (stereo not drawn) | 97.9% (active) | 93.4 |
| CCCCn1c(=O)c(C(=O)Nc2nnc(C(C)C)s2)c(O)c2ccccc21 | 76.9% (active) | 72.9 |
| CC(=O)c1cccc(Nc2nc(-c3ccccn3)cs2)c1 | 70.5% (active) | 74.6 |
| CCOC(=O)c1c(-c2ccc(OC)c(OC)c2)csc1NC(=O)c1cccc(OC)c1OC | 4.18% (inactive) | -8.63 |
| Clc1ccc(Nc2nc(-c3ccccn3)cs2)nc1 | 101% (active) | 101 |
| O=C1c2cccc3cccc(c23)C(=O)N1CCN1CCN(CC(O)COc2ccccc2Cl)CC1 (stereo not drawn) | -4.11% (inactive) | -8.38 |
| O=C(Nc1nnc(-c2ccco2)o1)c1ccc(Oc2ccccc2)cc1 | 70.2% (active) | 86.6 |
| CCOC(=O)COc1ccc2c(=O)c(Oc3cnn(-c4ccccc4)c3)c(C)oc2c1 | 79% (active) | 94.4 |

| Compound | inhibition [1] | inhibition [2] [%] |
| --- | --- | --- |
| CCOC(=O)C1=C(C)N(c2ccc(Br)cc2)C(=O)C1 | 6.73% (inactive) | 8.65 |
| Cc1ccc(C(=O)NCCC2=CCCCC2)cc1I | 81.3% (active) | 52.7 |
| O=C(NCC1COc2ccccc2O1)c1ccc(NC(=O)C2COc3ccccc3O2)cc1 (stereo not drawn) | 0.302% (inactive) | -8.66 |
| CCOC(=O)CSc1nc(N)c(C#N)c(CC(C)C)c1C#N | -5.9% (inactive) | -4.83 |
| CCOC(=O)COc1ccc2cc(-c3ccc(OC)c(OC)c3)c(=O)oc2c1 | 43.5% (active) | 53.6 |
| COC(=O)c1ccc(OCC(=O)Nc2ccccc2F)cc1 | 14.1% (active) | 74.2 |
| CCc1ccc(/C=c2\s/c(=C/C(=O)C(C)(C)C)[nH]c2=O)cc1 | 99.8% (active) | 99.5 |
| CCC(C)(C)c1ccc(OCCCn2ccnc2)cc1 | 100% (active) | 99.6 |
| Cc1cc(C)c2[nH]c3ccccc3c2n1 | 100% (active) | 101 |
| O=C(C=Cc1cccs1)N1CCN(Cc2ccc3c(c2)OCO3)CC1 | 99.4% (active) | 100 |
| CCc1cccc2sc(N(CCCn3ccnc3)C(=O)c3cccs3)nc12 | 88.1% (active) | 97.7 |
| CCOc1ccc(NC(=O)CSc2nnc(-c3ccccc3Cl)o2)cc1 | 13.5% (inactive) | -1.29 |
| COc1ccc(CCNc2cc(C)nc3c(-c4ccccc4)c(C)nn23)cc1OC | 98.5% (active) | 98.9 |
| Cc1ccc(Nc2nc(N3CCN(C)CC3)nc(N)c2[N+](=O)[O-])cc1C | 61.4% (active) | 61.7 |
| CCCCc1cc(=O)oc2cc(OC(C)C(=O)OCC)c(Cl)cc12 (stereo not drawn) | 49.4% (active) | 93.7 |
| Cc1ccc(-c2nn(-c3ccccc3)cc2CNCc2ccccc2)cc1 | 33.4% (active) | 66.5 |
| O=C(Nc1nnc(-c2ccc(Cl)s2)o1)c1ccc([N+](=O)[O-])o1 | 95.4% (active) | 87.9 |
| CC(C)(C)c1ccc(Cn2cnc([N+](=O)[O-])n2)cc1 | 98.3% (active) | 96.6 |
| CCCCC(=O)Nc1nnc(-c2ccc3c(c2)CCCC3)o1 | 25.2% (active) | 57.9 |
| Brc1c(OCCCn2ccnc2)ccc2ccccc12 | 98.3% (active) | 99 |
